Data as given in the supplement of paper PMC6555819.

Experiments:
Test in all cases: PBM binding z-score (relative to random genomic background probes); higher = stronger binding; sequences stand for … in GC…GCGATTGACAGCGTAGAATGAAGG
[1] = test system: FXR:RXRa (NR concentration 270 nM, RXRa partner concentration 90 nM)
Method in brief: (§1)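 Random background probes are the reference for binding z-scores. These scores derive from regression-normalized fluorescence on custom Agilent 4×180K protein-binding microarrays incubated 1 h with ligand-free nuclear receptor dimers. Binding was detected with antibodies against each partner (one per run).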

[2] = test system: LXRa:RXRa (NR concentration 270 nM, RXRa partner concentration 90 nM)
Method in brief: as §1

[3] = test system: LXRa homodimer (NR concentration 270 nM)
Method in brief: as §1

[4] = test system: LXRb:RXRa (NR concentration 270 nM, RXRa partner concentration 90 nM)
Method in brief: as §1

[5] = test system: LXRb homodimer (NR concentration 270 nM)
Method in brief: as §1

[6] = test system: PPARa:RXRa (NR concentration 270 nM, RXRa partner concentration 90 nM)
Method in brief: as §1

[7] = test system: PPARg:RXRa (NR concentration 180 nM, RXRa partner concentration 90 nM)
Method in brief: as §1

[8] = test system: PPARg:RXRa 270nM:90nM, anti-RXR (NR concentration 270 nM, RXRa partner concentration 90 nM)
Method in brief: as §1

[9] = test system: PPARg:RXRa 30nM:10nM, anti-RXR (NR concentration 30 nM, RXRa partner concentration 10 nM)
Method in brief: as §1

[10] = test system: PPARg:RXRa 90nM:30nM, anti-RXR (NR concentration 90 nM, RXRa partner concentration 30 nM)
Method in brief: as §1

[11] = test system: PPARg:RXRa DBDmut IVT, anti-RXR (DBD mutation: RXRa K156A/R161A, NR concentration 270 nM, RXRa partner concentration 90 nM)
Method in brief: as §1

[12] = test system: PPARg:RXRa IVT, anti-PPARg (NR concentration 270 nM, RXRa partner concentration 90 nM)
Method in brief: as §1

[13] = test system: PPARg DBDmut:RXRa IVT, anti-PPARg (DBD mutation: PPARg1 K132A/R137A, NR concentration 270 nM, RXRa partner concentration 90 nM)
Method in brief: as §1

[14] = test system: PPARg DBDmut IVT, anti-PPARg (DBD mutation: PPARg1 K132A/R137A, NR concentration 270 nM)
Method in brief: as §1

[15] = test system: PPARg homodimer (NR concentration 180 nM)
Method in brief: as §1

[16] = test system: PXR:RXRa (NR concentration 270 nM, RXRa partner concentration 90 nM)
Method in brief: as §1

[17] = test system: PXR homodimer (NR concentration 270 nM)
Method in brief: as §1

[18] = test system: RARa:RXR (NR concentration 270 nM, RXRa partner concentration 90 nM)
Method in brief: as §1

[19] = test system: RARa homodimer (NR concentration 270 nM)
Method in brief: as §1

[20] = test system: RARb:RXRa (NR concentration 270 nM, RXRa partner concentration 90 nM)
Method in brief: as §1

Sequence	PBM binding z-score [1]	PBM binding z-score [2]	PBM binding z-score [3]	PBM binding z-score [4]	PBM binding z-score [5]	PBM binding z-score [6]	PBM binding z-score [7]	PBM binding z-score [8]	PBM binding z-score [9]	PBM binding z-score [10]	PBM binding z-score [11]	PBM binding z-score [12]	PBM binding z-score [13]	PBM binding z-score [14]	PBM binding z-score [15]	PBM binding z-score [16]	PBM binding z-score [17]	PBM binding z-score [18]	PBM binding z-score [19]	PBM binding z-score [20]
ATATGTAGGTTACATCCGGGTCATTCCGGCTATG	1.93	4.16	1.81	2.68	0.955	4.37	5.96	5.25	2.7	4.37	7.45	7.39	4.71	3.42	2.43	3.36	1.56	3.56	0.832	2.14
CGTCCAAGGTCAGCACGTCAGTGAAAGCGACGTG	5.32	3.11	-0.0642	2.37	-0.16	4.23	2.38	2.91	0.448	1.36	2.18	2.13	0.0717	0.0669	1.85	2.31	0.247	3.39	0.134	4.89
CTCGAAAGGTCGGTTGAGGTGAATATACGGATAA	2.5	2.04	0.0954	1.76	0.0541	3.15	0.944	1.6	0.365	1.15	-0.113	1.11	0.319	0.349	0.741	3.62	0.148	2.94	0.256	3.27
CCTTACGCGTCACGAGGTTATAGCACGACGAGCG	0.529	0.868	0.107	0.95	0.329	1.44	1.08	0.331	-0.172	-0.00609	0.147	0.154	0.124	0.548	1.05	1.03	0.532	1.15	0.761	0.811
AGTTAAAGTTCAGGACGAGGTAACGTAAAGCACG	3.69	3.97	1.7	1.91	0.474	2.83	2.49	3.2	1.18	2.14	-0.314	1.18	0.861	1.1	2.09	2.95	1.51	2.66	0.705	4.06
ATCTCTAGGTAATAAGTTCAGTGAAAGAGAGGAC	0.945	1.09	0.832	0.701	1.15	1.51	1.69	2.39	1.36	2.07	2.07	2.06	1.58	1.43	1.52	1.7	2.13	0.943	1.54	1.83
CCTGCTTGGTCAATGGTCAGCTAAAGCAGCTCGC	-0.266	-0.183	-0.536	-0.566	-0.491	-0.243	-0.553	0.82	-0.904	0.17	0.434	-0.107	-1.05	-0.884	0.138	-0.296	-0.881	0.00711	-0.943	1.01
CAAATTAGGTCACAGAGGTCAAAGTCCGTGCGTA	7.48	6.57	7.83	6.26	2.94	6.44	9.76	8.05	6.42	8.29	8.01	8.49	2.82	1.45	5.32	6.74	11.4	7.4	3.41	5.27
GATACAGGGTCAGCTAGAGACCAGAGTATGGAAA	4.21	2.28	-0.37	2.36	-0.416	4.54	3.4	3.33	0.781	2.29	1.1	2.34	0.401	-0.539	1.14	1.89	0.00163	2.98	0.39	3.53
CCTGCTCGGTCATGGTCAGCTAATCTACAGTATG	0.209	0.33	0.0504	-0.0325	-0.00908	0.0849	0.0527	-0.261	-0.454	-0.32	0.829	0.464	-0.762	-0.953	-0.491	-0.351	-0.822	-0.293	-0.596	2.46
CGAACTAGGTCAGAACAGGCCAGTGAAGGATGAT	1.1	0.652	-0.282	0.231	-0.675	3.02	4.88	4.38	1.91	3.5	6.91	7.16	0.994	-0.348	1.63	0.505	-0.233	1.18	-0.387	2.97
ATCTCTAGGTAAGATTCAGTTCAGTGAAGAACGC	0.354	0.48	0.604	0.249	0.778	0.179	-0.128	0.299	0.045	0.492	0.989	0.954	0.543	0.745	0.75	0.994	1.17	0.657	1.15	0.123
TCATATAGGTAAAGTTGAAAGTCGAACGATATGA	0.231	0.886	-0.186	0.68	-0.123	2.11	1.9	3.23	3.72	3.52	3.68	2.66	1.6	1.18	0.5	0.661	0.0596	0.908	0.307	1.08
CGAACTAGGTCAGAACAGGACAGGGAAGGATGAT	1.5	1.01	0.0984	0.515	-0.138	3.4	5.45	4.61	1.99	3.65	7.1	7.39	2	3.12	1.1	0.778	0.31	2.03	0.307	3.02
